# Data: the antibiotic and cytotoxicity screens of Wong et al. (2023)
# In all, about 39,000 compounds went through this assay and about 1,500 (3.8%) were called active. What follows is part of a selection rich in actives, with near analogues and random picks from the rest.
# System: HSkMC (human skeletal muscle cells)
# Assay: cytotoxicity call (relative viability < 0.9)
# Details: 10 µM
row,Compound,cytotoxicity call
1,C=C1C(=O)OC2C1CCC(C)=CCCC1(C)OC21 (centres undefined),active
2,C[C@@H]1CN([C@H](C)CO)C(=O)c2cc(NC(=O)Nc3ccc(C(F)(F)F)cc3)ccc2O[C@@H]1CN(C)C(=O)Nc1ccccc1,inactive
3,C[C@@H]1CN([C@@H](C)CO)C(=O)c2cc(NS(=O)(=O)c3ccc(Cl)cc3)ccc2O[C@H]1CN(C)Cc1ccc(C(F)(F)F)cc1,inactive
4,C[C@H]1CCCCO[C@@H](CN(C)Cc2ccc(C(F)(F)F)cc2)[C@@H](C)CN([C@@H](C)CO)C(=O)c2cc(NC(=O)Nc3ccc4c(c3)OCO4)ccc2O1,inactive
5,COC(=O)C1=CO[C@@H](O[C@@H]2O[C@H](CO)[C@@H](O)[C@H](O)[C@H]2O)[C@@H]2[C@@H](CO)C=C[C@H]12,inactive
6,COc1ccccc1-c1cnc2c(c1)C(=O)N([C@H](C)CO)C[C@@H](C)[C@H](CN(C)C(=O)c1cccnc1)O2,inactive
7,C[C@H]1CN([C@@H](C)CO)S(=O)(=O)c2ccc(C3=CCCCC3)cc2O[C@H]1CN(C)S(=O)(=O)c1cn(C)cn1,inactive
8,C[C@@H]1CN([C@H](C)CO)C(=O)Cc2cc(NC(=O)Nc3ccccc3)ccc2O[C@H]1CN(C)S(C)(=O)=O,inactive
9,C[C@@H]1CN([C@@H](C)CO)C(=O)c2c(c3ccccc3n2C)-c2ccccc2CO[C@H]1CN(C)Cc1cccc(F)c1,inactive
10,C[C@H]1CN([C@@H](C)CO)C(=O)Cc2cc(NC(=O)Nc3ccc(C(F)(F)F)cc3)ccc2O[C@@H]1CN(C)S(=O)(=O)c1ccc(Cl)cc1,inactive
11,C[C@@H]1CN([C@H](C)CO)C(=O)c2cccc(NC(=O)c3ccc(-c4nccs4)cc3)c2O[C@H]1CN(C)Cc1ccc(C(F)(F)F)cc1,active
12,C[C@@H]1CN([C@H](C)CO)C(=O)c2cc(NC(=O)NC3CCCCC3)ccc2O[C@@H](C)CCCCO[C@@H]1CN(C)Cc1ccc(C(F)(F)F)cc1,inactive
13,O=C(C[C@H]1C[C@@H]2c3cc(NC(=O)Nc4ccc(C(F)(F)F)cc4)ccc3O[C@@H]2[C@@H](CO)O1)NCc1cc(F)ccc1F,active
14,C[C@H](CO)N1C[C@H](C)[C@@H](CN(C)C(=O)Cc2ccccc2)OCCCC[C@H](C)Oc2ccc(NC(=O)Nc3ccc(C(F)(F)F)cc3)cc2C1=O,inactive
15,Cc1ccc(S(=O)(=O)N(C)C[C@H]2OCCCC[C@H](C)Oc3ccc(NC(=O)Nc4ccc(F)cc4)cc3C(=O)N([C@H](C)CO)C[C@@H]2C)cc1,inactive
16,C=CCN1C(=O)[C@@]2(O[C@@H](CCn3cc([C@H](O)c4ccccc4)nn3)[C@H]([Si](C)(C)c3ccc(OC)cc3)[C@H]2C)c2cc(N3C(=O)c4cccc5cccc3c45)ccc21,inactive
17,C[C@@H]1CCCCO[C@H](CN(C)Cc2ccc(Cl)c(Cl)c2)[C@@H](C)CN([C@H](C)CO)C(=O)c2cc(NS(=O)(=O)c3ccc(Cl)cc3)ccc2O1,inactive
18,C[C@@H]1CCCCO[C@H](CN(C)C(=O)Nc2cccc3ccccc23)[C@H](C)CN([C@H](C)CO)C(=O)c2cc(NS(=O)(=O)c3ccc(Cl)cc3)ccc2O1,inactive
19,C=CCC[C@@H](Cc1ccc(F)cc1)C(=O)O[C@H](CNC(=O)[C@@H](CC=C)CC(=O)N[C@H](CO)Cc1ccccc1)c1ccccc1,inactive
20,C[C@H](CO)N1C[C@H](C)[C@@H](CN(C)Cc2ccccc2)Oc2ccc(NC(=O)Nc3ccc(C(F)(F)F)cc3)cc2CC1=O,active

row,Compound,cytotoxicity call
1,COc1ccc(S(=O)(=O)N(C)C[C@@H]2Oc3c(NS(=O)(=O)c4cn(C)cn4)cccc3C(=O)N([C@@H](C)CO)C[C@@H]2C)cc1,inactive
2,C[C@H]1CN([C@@H](C)CO)S(=O)(=O)c2ccc(C#Cc3ccncc3)cc2O[C@H]1CN(C)C(=O)C1CCOCC1,inactive
3,NCc1ccc(S(N)(=O)=O)cc1,inactive
4,Cc1ccc(S(=O)(=O)Nc2ccc3c(c2)C(=O)N([C@@H](C)CO)C[C@H](C)[C@H](CN(C)Cc2ccc(Oc4ccccc4)cc2)O3)cc1,inactive
5,CCCCOc1cc(C(=O)OCCN(CC)CC)ccc1N.Cl,inactive
6,COc1cccc(NC(=O)N[C@@H]2C=C[C@@H](CC(=O)N3CCN(C)CC3)O[C@H]2CO)c1,inactive
7,C[C@H]1CCCCO[C@H](CN(C)C(=O)Nc2ccc3c(c2)OCO3)[C@@H](C)CN([C@@H](C)CO)C(=O)c2cc(NS(=O)(=O)c3ccccc3)ccc2O1,inactive
8,Cc1ccccc1S(=O)(=O)N1C[C@@H](O)COC[C@H]2O[C@H](CC(=O)N3CCOCC3)CC[C@@H]21,inactive
9,COc1ccc(S(=O)(=O)N(C)C[C@H]2Oc3c(NC(=O)NC(C)C)cccc3C(=O)N([C@H](C)CO)C[C@H]2C)cc1,inactive
10,COc1ccc2c3c([nH]c2c1)[C@H](CO)N(C[C@]13CCN(CC1)C(=O)c1ccncc1)C(=O)c1ccncc1,inactive
11,C[C@H]1CCCCO[C@H](CN(C)Cc2ccc(Cl)c(Cl)c2)[C@@H](C)CN([C@@H](C)CO)C(=O)c2cc(NC(=O)Nc3ccc4c(c3)OCO4)ccc2O1,inactive
12,Cc1ccc(S(=O)(=O)Nc2ccc3c(c2)C(=O)N([C@H](C)CO)C[C@@H](C)[C@H](CN(C)Cc2ccc(C(F)(F)F)cc2)OCCCC[C@H](C)O3)cc1,active
13,N[C@@H]1CONC1=O,inactive
14,C[C@@H]1CCCCO[C@@H](CN(C)C(=O)C2CCCCC2)[C@@H](C)CN([C@@H](C)CO)C(=O)c2cc(NC(=O)C3CCCCC3)ccc2O1,inactive
15,C[C@@H]1CN([C@@H](C)CO)S(=O)(=O)c2ccc(Br)cc2O[C@@H]1CN(C)C(=O)c1cnccn1,inactive
16,C[C@@H]1CN([C@@H](C)CO)C(=O)Cc2cc(NS(=O)(=O)c3ccc(Cl)cc3)ccc2O[C@H]1CN(C)Cc1ccc(C(F)(F)F)cc1,inactive
17,C=CC[C@@H](CC(=O)N(CCO)Cc1ccccc1)C(=O)NC[C@@H](OC(=O)[C@@H](CC=C)Cc1ccc(F)cc1)c1ccccc1,inactive
18,Cc1ccc(S(=O)(=O)N(C)C[C@@H]2Oc3ccc(NC(=O)Nc4ccc(C(F)(F)F)cc4)cc3CC(=O)N([C@@H](C)CO)C[C@@H]2C)cc1,active
19,C[C@@H]1CN([C@H](C)CO)C(=O)c2cc(NS(=O)(=O)c3ccc(Cl)cc3)ccc2O[C@@H]1CN(C)Cc1ccc(C(F)(F)F)cc1,active
20,CN1CCCN=C1C=Cc1cccc(O)c1.O=C(O)c1cc2ccccc2c(Cc2c(O)c(C(=O)O)cc3ccccc23)c1O,inactive

row,Compound,cytotoxicity call
1,CC1NC(=O)C2CCCN2C(=O)C(CC(N)=O)NC(=O)C2CSSCC(N)C(=O)NC3CSSCC(NC1=O)C(=O)NC(C(C)O)C(=O)NCC(=O)NC(C(=O)NC(Cc1ccc(O)cc1)C(=O)O)CSSCC(NC(=O)C(Cc1ccc(O)cc1)NC(=O)C(CCC(=O)O)NC3=O)C(=O)N2 (centres undefined),inactive
2,COc1ccc(CN(C)C[C@H]2OCCCC[C@@H](C)Oc3ccc(NC(=O)Nc4ccccc4)cc3C(=O)N([C@H](C)CO)C[C@H]2C)cc1,active
3,CC(C)(Sc1cc(C(C)(C)C)c(O)c(C(C)(C)C)c1)Sc1cc(C(C)(C)C)c(OC(=O)CCC(=O)O)c(C(C)(C)C)c1,active
4,C[C@H]1CN([C@@H](C)CO)C(=O)c2cc(NS(=O)(=O)c3cn(C)cn3)ccc2O[C@H]1CN(C)C(=O)Nc1ccccc1,inactive
5,COc1ccc(CN(C)C[C@H]2Oc3ccc(NC(=O)Nc4ccc(C(F)(F)F)cc4)cc3C(=O)N([C@@H](C)CO)C[C@@H]2C)cc1,active
6,Cc1ccc(NC(=O)c2ccc(CN3CCN(C)CC3)cc2)cc1Nc1nccc(-c2cccnc2)n1,inactive
7,C[C@@H]1CCCCO[C@@H](CN(C)C(=O)Nc2ccccc2)[C@@H](C)CN([C@H](C)CO)C(=O)c2cc(NC(=O)Nc3ccc4c(c3)OCO4)ccc2O1,inactive
8,C[C@H]1CN([C@@H](C)CO)C(=O)c2cc(NC(=O)Nc3ccc4c(c3)OCO4)ccc2O[C@@H]1CN(C)Cc1ccc(C(F)(F)F)cc1,inactive
9,C[C@@H]1CN([C@H](C)CO)C(=O)c2cc(NC(=O)Cc3cn(C)c4ccccc34)ccc2O[C@@H]1CN(C)C(=O)Nc1cccc2ccccc12,active
10,COc1ccc(cc1)S(=O)(=O)N1CC[C@]2(CC1)CN([C@H](CO)c1c2c2ccc(cc2n1C)OC)C(=O)CN(C)C,active
11,C[C@H]1CN([C@@H](C)CO)C(=O)c2cc(NC(=O)CCCN(C)C)ccc2O[C@H]1CN(C)C(=O)NC1CCCCC1,inactive
12,CC(C)NC(=O)Nc1ccc2c(c1)C(=O)N([C@H](C)CO)C[C@H](C)[C@@H](CN(C)S(C)(=O)=O)OCCCC[C@@H](C)O2,inactive
13,COc1ccc(S(=O)(=O)Nc2ccc3c(c2)CC(=O)N([C@H](C)CO)C[C@@H](C)[C@H](CN(C)C(=O)Nc2c(C)noc2C)O3)cc1,inactive
14,C[C@@H]1CN([C@H](C)CO)C(=O)Cc2cc(NC(=O)Nc3cccc4ccccc34)ccc2O[C@@H]1CN(C)S(=O)(=O)c1cccs1,inactive
15,COc1ccc(NC(=O)Nc2ccc3c(c2)C(=O)N([C@H](C)CO)C[C@@H](C)[C@H](CN(C)Cc2ccc(C(F)(F)F)cc2)OCCCC[C@@H](C)O3)cc1,inactive
16,C[C@@H]1CN([C@@H](C)CO)C(=O)Cc2cc(NC(=O)CCCCCC(=O)Nc3ccccc3N)ccc2O[C@H]1CN(C)Cc1ccc(-c2ccccc2)cc1,inactive
17,C[C@H]1CCCCO[C@@H](CN(C)Cc2ccc(C(F)(F)F)cc2)[C@@H](C)CN([C@@H](C)CO)C(=O)c2cc(NC(=O)c3ccccc3)ccc2O1,active
18,Cc1noc(C)c1S(=O)(=O)Nc1ccc2c(c1)CC(=O)N([C@@H](C)CO)C[C@@H](C)[C@H](CN(C)Cc1ccc(-c3ccccc3)cc1)O2,active
19,O=c1cc(-c2ccccc2)[nH]c(=O)[nH]1,inactive
